Results published in PubChem BioAssay (NCI).
Compounds without any hit were thinned out: in the full panel of roughly 79,000, 15% have a hit. Calls of active or inactive are those of the source. Rule as the data show it: active = growth inhibition above about 70%; inactive = the rest.

How the values were obtained:
[1] = NCI Yeast Anticancer Drug Screen. Data for the rad50EPP+ strain (AID 151);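 also: 0% = growth of vehicle-treated control cultures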; conditions: S. cerevisiae rad50 mutant strain, active compounds read high
Procedure, shortened: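 In this screen, rad50EPP+ yeast were exposed to compounds. Growth inhibition was scored against vehicle-treated controls.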

[2] = NCI Yeast Anticancer Drug Screen. Data for the mgt1 strain (AID 153); conditions: S. cerevisiae mgt1 mutant growth inhibition, active compounds read high
Procedure, shortened: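 mgt1 strain exposed; growth vs vehicle control recorded as inhibition.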

[3] = NCI Yeast Anticancer Drug Screen. Data for the rad50 strain (AID 155);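 also: 0% = growth of vehicle-only cultures of the same strain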; conditions: S. cerevisiae rad50 strain growth inhibition, active compounds read high
Procedure, shortened: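 Growth of the mutant yeast was measured after compound exposure and referenced to vehicle-treated cultures.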

[4] = NCI Yeast Anticancer Drug Screen. Data for the rad14 strain (AID 159);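 also: 0% = growth of vehicle-treated control cultures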; conditions: S. cerevisiae rad14 strain growth inhibition, active compounds read high
Procedure, shortened: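 Here, inhibition of yeast growth was measured after compound exposure, using a strain with a genetic defect in DNA damage repair and vehicle-treated cultures as the reference.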

[5] = NCI Yeast Anticancer Drug Screen. Data for the sgs1 mgt1 strain (AID 161);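 also: 0% = growth of cultures given vehicle only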; conditions: S. cerevisiae sgs1 mgt1 strain, active compounds read high
Procedure, shortened: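 Read-out: growth inhibition vs vehicle controls. Cells: mutant yeast strain deficient in DNA damage repair.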

[6] = NCI Yeast Anticancer Drug Screen. Data for the CLN2oe strain (AID 163);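 also: 0% = growth of vehicle-only control cultures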; conditions: S. cerevisiae CLN2oe strain, active compounds read high
Procedure, shortened: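 Inhibition relative to vehicle-treated yeast is reported. Cells: strain with genetic alteration in cell-cycle control, grown with compound.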

[7] = NCI Yeast Anticancer Drug Screen. Data for the cln2 rad14 strain (AID 165);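 also: 0% = growth equal to vehicle treated cultures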; conditions: S. cerevisiae cln2 rad14 strain, active compounds read high
Procedure, shortened: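 Each compound was tested on cln2 rad14 yeast. Inhibition of growth was calculated against vehicle-exposed controls.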

[8] = NCI Yeast Anticancer Drug Screen. Data for the bub3 strain (AID 167); conditions: S. cerevisiae bub3 mutant strain, active compounds read high
Procedure, shortened: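 Whole-cell yeast assay. The mutant strain was incubated with compounds, and growth inhibition was determined by comparison with vehicle-treated cells.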

[9] = NCI Yeast Anticancer Drug Screen. Data for the wt2 strain (AID 169);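 also: 0% = growth of vehicle-treated yeast cultures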; conditions: S. cerevisiae wt2 strain growth inhibition, active compounds read high
Procedure, shortened: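 Inhibition of yeast growth was determined after compound treatment, normalised to controls receiving only vehicle.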

[10] = NCI Yeast Anticancer Drug Screen. Data for the mlh1 strain (AID 171);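 also: 0% = growth of vehicle-treated control cultures of the same strain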; conditions: S. cerevisiae mlh1 strain growth inhibition, active compounds read high
Procedure, shortened: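 Vehicle-normalised growth inhibition of a repair- or checkpoint-altered yeast strain following compound treatment.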

[11] = NCI Yeast Anticancer Drug Screen. Data for the sgs1 strain (AID 173);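 also: 0% = growth of vehicle-only control cultures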; conditions: S. cerevisiae sgs1 mutant, active compounds read high
Procedure, shortened: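 Screen format: yeast with repair or checkpoint alterations, compound exposure, growth read relative to vehicle.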

[12] = NCI Yeast Anticancer Drug Screen. Data for the mlh1 rad18 strain (AID 175); conditions: S. cerevisiae mlh1 rad18 strain growth inhibition, active compounds read high
Procedure, shortened: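 Vehicle-treated cultures served as the reference for growth inhibition in a yeast strain carrying DNA damage repair alterations exposed to each compound.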

[13] = NCI Yeast Anticancer Drug Screen. Data for the rad18 strain (AID 177); conditions: S. cerevisiae rad18 mutant growth inhibition, active compounds read high
Procedure, shortened: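 Test articles were incubated with altered yeast defective in DNA damage repair. Results are given as inhibition of growth versus vehicle.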

[14] = NCI Yeast Anticancer Drug Screen. Data for the mec2-1 strain (AID 157); conditions: S. cerevisiae mec2-1 strain, active compounds read high
Procedure, shortened: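 Vehicle-treated cultures served as reference for growth inhibition of compound-exposed mec2-1 yeast.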

[15] = at 5.0 µM (retest, dose inferred, filed as 0.5)
[16] = at 50.0 µM (retest, dose inferred, filed as 5.0)

Measured: growth inhibition

CC(=O)CC[N+](C)(C)C
active: [3]; [16] 100% | [12]; [16] 80%
inactive: [1]; at 1.2 µM -7% | [1]; at 3.7 µM 4% | [1]; at 11.0 µM -4% | [1]; at 33.0 µM -15% | [1]; at 100.0 µM 7% | [2]; at 1.2 µM -29% | [2]; at 3.7 µM -21% | [2]; at 11.0 µM -17% | [2]; at 33.0 µM -21% | [2]; at 100.0 µM -2% | [3]; at 1.2 µM -14% | [3]; at 3.7 µM -9% | [3]; [15] 31% | [3]; at 11.0 µM -4% | [3]; at 33.0 µM -14% | [3]; at 50.0 µM 0.7% | [3]; at 100.0 µM -13% | [4]; at 1.2 µM 5% | [4]; at 3.7 µM 6% | [4]; at 11.0 µM -5% | [4]; at 33.0 µM 0% | [4]; at 100.0 µM -2% | [5]; [15] 13% | [5]; [16] 51% | [5]; at 50.0 µM -30.9% | [6]; at 1.2 µM 17% | [6]; at 3.7 µM 28% | [6]; at 11.0 µM 31% | [6]; at 33.0 µM 31% | [6]; at 100.0 µM 36% | [7]; [15] 25% | [7]; [16] 30% | [7]; at 50.0 µM -41.7% | [8]; at 1.2 µM 12% | [8]; at 3.7 µM 16% | [8]; [15] 20% | [8]; at 11.0 µM 16% | [8]; at 33.0 µM 13% | [8]; [16] 14% | [8]; at 50.0 µM -24.3% | [8]; at 100.0 µM 27% | [9]; at 1.2 µM -22% | [9]; at 3.7 µM -1% | [9]; at 11.0 µM -25% | [9]; at 33.0 µM -31% | [9]; at 100.0 µM -30% | [10]; at 1.2 µM -13% | [10]; at 3.7 µM -6% | [10]; at 11.0 µM -11% | [10]; at 33.0 µM -9% | [10]; at 100.0 µM -22% | [11]; at 1.2 µM -8% | [11]; at 3.7 µM -12% | [11]; at 11.0 µM 3% | [11]; at 33.0 µM 3% | [11]; at 100.0 µM 23% | [12]; [15] 26% | [12]; at 50.0 µM 41.9% | [13]; at 1.2 µM -20% | [13]; at 3.7 µM -11% | [13]; at 11.0 µM 14% | [13]; at 33.0 µM -2% | [13]; at 100.0 µM -10%

Cc1cccc(N2CCN(C(=O)/C(=C/c3ccccc3)NC(=O)c3ccccc3)CC2)c1
inactive: [1]; at 1.2 µM 2% | [1]; at 3.7 µM 0% | [1]; at 11.0 µM 0% | [1]; at 33.0 µM 2% | [1]; at 100.0 µM -9% | [2]; at 1.2 µM -4% | [2]; at 3.7 µM -4% | [2]; at 11.0 µM 0% | [2]; at 33.0 µM 44% | [2]; at 100.0 µM 54% | [3]; at 1.2 µM -4% | [3]; at 3.7 µM -48% | [3]; [15] -1% | [3]; at 11.0 µM 29% | [3]; at 33.0 µM 59% | [3]; [16] 48% | [3]; at 50.0 µM 12.3% | [3]; at 100.0 µM 68% | [14]; at 1.2 µM -1% | [14]; at 3.7 µM 0% | [14]; [15] -3% | [14]; at 11.0 µM 8% | [14]; at 33.0 µM 36% | [14]; [16] -26% | [14]; at 50.0 µM 2.95% | [14]; at 100.0 µM 43% | [4]; at 1.2 µM -4% | [4]; at 3.7 µM -6% | [4]; at 11.0 µM 0% | [4]; at 33.0 µM 28% | [4]; at 100.0 µM 35% | [5]; [15] 0% | [5]; [16] 56% | [5]; at 50.0 µM -13.3% | [6]; at 1.2 µM -6% | [6]; at 3.7 µM -6% | [6]; at 11.0 µM 3% | [6]; at 33.0 µM 38% | [6]; at 100.0 µM 33% | [8]; at 1.2 µM -3% | [8]; at 3.7 µM -1% | [8]; [15] -41% | [8]; at 11.0 µM 5% | [8]; at 33.0 µM 41% | [8]; [16] 38% | [8]; at 50.0 µM 10.1% | [8]; at 100.0 µM 38% | [9]; at 1.2 µM -2% | [9]; at 3.7 µM 6% | [9]; at 11.0 µM 1% | [9]; at 33.0 µM 38% | [9]; at 100.0 µM 46% | [10]; at 1.2 µM -1% | [10]; at 3.7 µM -2% | [10]; at 11.0 µM 4% | [10]; at 33.0 µM 41% | [10]; at 100.0 µM 48% | [11]; at 1.2 µM -2% | [11]; at 3.7 µM 2% | [11]; at 11.0 µM 16% | [11]; at 33.0 µM 53% | [11]; at 100.0 µM 59% | [12]; [15] 1% | [12]; [16] 64% | [12]; at 50.0 µM 25.9% | [13]; at 1.2 µM -2% | [13]; at 3.7 µM 0% | [13]; at 11.0 µM 5% | [13]; at 33.0 µM 51%
active: [13]; at 100.0 µM 70%
